The list is not random: actives were taken first. Their share in the collection is about 2.2%.
RTF Ca sens inh = cardiac RTF calcium desensitization | IANBD-labeled cardiac RTF, Ca2+ fluorescence | inhibition, % at 7.15 µM | actives 0.12% (n = 340,000) | AID 493244;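 active = inhibition above the mean inhibition of all tested compounds plus 3 SD, cut at about 17% in these data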;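 note: assay run at fixed EC70 calcium of 1.6 mM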
CRFR2-BP ag = CRF-BP/CRF-R2 complex agonism; HEK293 CRF-R2/CRF-BP, calcium dye fluorescence (FLIPR); percent of saturating CRF peptide response; activation, % at 13.2 µM; actives 0.46% (n = 350,000); AID 588473;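 active = activation of at least 50%, plus an integration ratio under a set limit after plate pattern correction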
CRFR2-BP antag = blocks CRF-induced signaling of the CRF-BP/CRF-R2 complex; HEK293 CRF-R2/CRF-BP, CRF-induced calcium fluorescence; inhibition, % at 11.8 µM; actives 0.59% (n = 350,000); AID 588475;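 active = inhibition of the ligand-induced calcium signal above about 50% at the single tested concentration, limit read from the data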
Myeloid diff MLP = compounds promoting myeloid differentiation | calls only at 10 µM | AID 624256 | actives 1% (n = 360,000) | ER-HoxA9 myeloid progenitors, lysozyme-GFP differentiation, flow cytometry;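 active = normalized GFP-positive differentiation at or above the plate's own cutoff, the solvent-only control mean plus 3 SD; inconclusive = no clear call, values can overlap the other calls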;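 note: cells exposed to compound for four days before flow analysis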
RTF Ca sens act = cardiac RTF calcium sensitization | P19429+P45379 | IANBD-labeled TnC RTF fluorescence at EC20 calcium; 0% EC20 calcium, 100% full calcium | activation, % at 7.2 µM | actives 0.24% (n = 340,000) | AID 493008;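 active = activation above the mean over all tested compounds plus 3 SD, cut at about 30% in these data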;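 note: rise in fluorescence read as greater calcium sensitivity of cardiac thin filaments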
Each line names hits and unclear results; the compound was inactive in the other large screens; ! = not active in a repeat.

CN(C)C(=O)OCc1c(-c2ccccc2)ncc2ccccc12	none (no result: Myeloid diff MLP)
COc1ccc(NC(=O)CN2CCN(CC(=O)Nc3ccc(F)cc3F)CC2)cc1	none
CC(C)(C)S(=O)(=O)N1Cc2ccc(CO)cc2[C@H]1CCO	none
CC1=C(C(=O)O)CC(S(=O)(=O)O)C1(C)C (stereo not drawn)	none
CCOC(=O)N1CCC(N(CCN(C)C)C(=S)Nc2cc(C)cc(C)c2)CC1	none
CCCCCCNC(=O)N[C@H](C(=O)NCCC[C@H]1CN2C(=NC[C@H]2C)N1CCC(c1ccccc1)c1ccccc1)C(C)O (stereo partly drawn)	none (no result: CRFR2-BP ag, CRFR2-BP antag, Myeloid diff MLP)
COc1ccc(C(=O)C(OC(=O)c2ccc(C)c(NC(C)=O)c2)c2ccccc2)cc1 (stereo not drawn)	Myeloid diff MLP active
CC(C)(C)C(=O)Nc1ccc(N2CCN(C(=O)c3cccs3)CC2)cc1	Myeloid diff MLP active (no result: RTF Ca sens inh, RTF Ca sens act)
O=C(CCC(=O)N1CCOCC1)NCCc1ccccc1	none
CC1=C(C(=O)N(C(C)C)C(C)C)CC(CC(=O)NCCN2CCOCC2)C(=O)N1Cc1ccc(C(C)(C)C)cc1 (stereo not drawn)	none (no result: RTF Ca sens inh, CRFR2-BP ag, CRFR2-BP antag, RTF Ca sens act)
Cc1ccnc2nc(C(=O)OCCOc3ccc(F)cc3)nn12	none
Cc1cnc(C)c(Nc2nc(C(N)c3ccccc3)cs2)n1 (stereo not drawn)	none (no result: RTF Ca sens inh, CRFR2-BP ag, CRFR2-BP antag, RTF Ca sens act)
COC(=O)c1cc(NC(=O)CCc2c(C)nc3ncnn3c2C)cc(C(=O)OC)c1	Myeloid diff MLP active
O=C(NCc1ccco1)c1cccc2c(-c3ccc(F)c(F)c3)coc12	none (no result: RTF Ca sens inh, CRFR2-BP ag, CRFR2-BP antag, RTF Ca sens act)
O=C(C1=C(O)C(=O)N(c2nccs2)C1c1ccccc1)c1cc2ccccc2o1 (stereo not drawn)	CRFR2-BP ag 168, RTF Ca sens act 34
CCN(CC)c1ccc(NC2=C(Cl)C(=O)c3ccccc3C2=O)cc1	CRFR2-BP antag 58.8, Myeloid diff MLP inconclusive
CCc1ccc(C2c3[nH]c4ccccc4c3CCN2C(=O)c2cc(C)nn2C)cc1 (stereo not drawn)	none
N#Cc1ccccc1S(=O)(=O)N1CCN(CC(=O)Nc2ccccc2C(=O)NC2CC2)CC1	none
Cc1ccccc1CN(C)C(=O)COC(=O)c1ccc2[nH]c(C)c(C)c2c1	CRFR2-BP antag 64
Cc1ccc(N=Cc2ccc(N(C)C)cc2)cc1	none
COc1ccc(-c2cc(-c3ccccc3)c(C#N)c(S(C)(=O)=O)n2)cc1	none (no result: Myeloid diff MLP)
Nc1ccc(-c2c3ccc(=O)cc-3oc3cc(O)ccc23)cc1C(=O)O	Myeloid diff MLP active, RTF Ca sens act active
CN(C)c1ccc(/C(=N\O)c2ccccc2)cc1	CRFR2-BP antag 60.6
CC(C)(C)c1ccc(Oc2ccc(NC(=O)c3ccco3)cn2)cc1	Myeloid diff MLP active
CN(C(=O)c1cccc(NC(=O)Cc2ccc(NC(=O)C3CCCN(C(=O)CCc4ccccc4)C3)cc2)c1)C1CC1 (stereo not drawn)	none
CCN1CCN(CCCNC(=O)C2CCN(c3nnc(-n4cccc4)s3)CC2)CC1	Myeloid diff MLP active
CC1=C(C(=O)N(C)C)CC(CC(=O)NCCCCc2ccccc2)C(=O)N1Cc1ccccc1 (stereo not drawn)	none (no result: RTF Ca sens inh, RTF Ca sens act)
Cn1nc2c(c1C(=O)N1CCCC(C(=O)c3cc(F)ccc3F)C1)CCCC2 (stereo not drawn)	none
O=c1[nH]cc(S(=O)(=O)Nc2ccc3c(c2)OCO3)c(=O)[nH]1	none
O=S(=O)(Nc1nc2ccc(S(=O)(=O)N3CCCC3)cc2s1)c1ccc(F)cc1	none
CC[C@]12c3[nH]c4cc(-c5ccco5)ccc4c3CCN1C(=O)[C@@H](CC(=O)NCCCn1ccnc1)C[C@@H]2C(=O)N1CCN(C(=O)C2CC2)CC1	Myeloid diff MLP active
Cc1ccc(S(=O)(=O)CCSc2nc(C)cc(C(F)(F)F)c2C#N)cc1	Myeloid diff MLP active
CCOc1ccc(OC(=O)C(CCS(C)(=O)=O)N2C(=O)c3ccccc3C2=O)cc1 (stereo not drawn)	Myeloid diff MLP active
FC(F)(F)c1cccc(-c2nc3nc(Cl)c(Cl)nc3[nH]2)c1	CRFR2-BP ag 81
COCCNC(=O)c1cccc(NC(=O)C2=C(C)OCCS2)c1	none (no result: Myeloid diff MLP)
COC(=O)CCC(=O)N1CCCC(CO)(Cc2ccccc2F)C1 (stereo not drawn)	none
Cc1ccc(-n2nc3c(c2NC(=O)c2ccc(OC(C)C)cc2)CS(=O)C3)cc1 (stereo not drawn)	CRFR2-BP antag 68
CCC(c1nnc(SCC(=O)Nc2cccc(S(N)(=O)=O)c2)n1Cc1ccccc1)N(C)C (stereo not drawn)	none
Cc1cccc(CSc2nc3nc(C)cc(C)n3n2)c1	Myeloid diff MLP active
COc1cc(O)c2c(c1)COC2=O	CRFR2-BP antag 60.0
CC(C)/C=C1\CC/C(=C\c2ccc(N(C)C)cc2)C1=O	CRFR2-BP ag 166.0, Myeloid diff MLP active, RTF Ca sens act 64.1
Cc1ccc2nc3c(cc(C(=O)NCCc4ccccc4)c(=N)n3CCN3CCOCC3)c(=O)n2c1	Myeloid diff MLP active
O=C(NCc1ccc(Cl)cc1)C1CCN(c2cnccn2)CC1	RTF Ca sens act 30.2
CCCCN(C)CCNC(=O)c1ccc(Cn2c(=S)[nH]c3ccc(Br)cc3c2=O)cc1	none
CC(C)(C)C(=O)/C=C(\N)c1ccccn1	Myeloid diff MLP active
O=C(Nc1ccc(Cn2cccn2)cc1)c1ccc(COc2cccc(Br)c2)cc1	Myeloid diff MLP active
Cc1cccc(C(=O)NNC(=O)c2c(-c3ccccc3Cl)noc2C)c1O	none
O=C(OCCOc1cccc(Cl)c1)c1cc(S(=O)(=O)N2CCOCC2)ccc1F	none
O=C(CCN1C(=O)NC2(CCCC2)C1=O)Nc1ccc(Sc2ccc(Br)cc2)cc1	none (no result: RTF Ca sens inh, RTF Ca sens act)
Cn1cc(S(=O)(=O)CC(=O)Nc2ccc3c(c2)OCCO3)c2ccccc21	none
CCOC(=O)c1c(NC(C)=O)sc2c1CCC(C=NCCCN(CC)CC)=C2Sc1ccccc1	Myeloid diff MLP active
CCCCCCC1CCC(C(=O)N2CCOCC2)CC1 (stereo not drawn)	none
CC1(C(=O)NCc2cccs2)CCN1CCc1ccccc1 (stereo not drawn)	none (no result: RTF Ca sens inh, CRFR2-BP ag, CRFR2-BP antag, RTF Ca sens act)
O=C(NCCCSc1ccccc1)c1cc(Cl)ccc1O	none
CCN1CCc2c(sc(NC(=O)Nc3ccc(Cl)c(Cl)c3)c2C(N)=O)C1	CRFR2-BP ag 239, Myeloid diff MLP active, RTF Ca sens act 152
CCc1ccc(-c2cc(C(F)(F)F)n3nc(C(=O)Nc4c(C)nn(Cc5ccccc5C)c4C)cc3n2)s1	Myeloid diff MLP active
C[C@@H]1CN([C@@H](C)CO)C(=O)c2cc(NC(=O)C3CCCCC3)ccc2O[C@@H](C)CCCCO[C@@H]1CN(C)C(=O)CCCN(C)C	none (no result: RTF Ca sens inh, RTF Ca sens act)
CN(C(=O)c1cccc(NC(=O)Cc2ccc(NC(=O)C3CCCN(C(=O)CCc4ccccc4)C3)cc2)c1)C1CCCCC1 (stereo not drawn)	CRFR2-BP antag 67
NS(=O)(=O)c1ccc(O)c(N2C(=O)c3cccc4c(C(=O)O)ccc(c34)C2=O)c1	none
CCN(CC)CC(=O)Nc1cc(N(C)C)nc2ccccc12	none
Nc1ccc(-n2nc3ccccc3n2)cc1	none
C(=N\Nc1nc2ccccc2[nH]1)/c1ccc2ncccc2c1	Myeloid diff MLP active
O=C(Nc1nc2c(s1)CN(Cc1ccccc1)CC2)c1cccc(S(=O)(=O)N2CCc3ccccc32)c1	CRFR2-BP ag 93, Myeloid diff MLP active, RTF Ca sens act 67

High-throughput results from PubChem BioAssay.
